Experimental data reported in the supplement of paper PMC6522484.
± gives the standard deviation of the averaged measurements.

Legend:
DLD1 [1] = assay: cell viability (CellTiter-Glo) relative to plate median (fraction of plate median); higher = more viable cells; conditions: 10 µM, treatment time 24 h
Procedure, shortened: (§1)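 Values are the mean of two independent replicates of luminescence normalised to the plate median with webcellHTS2, using the additive method without log transformation. They come from colorectal cancer cell lines stably transduced with lentiviral TCF/Wnt firefly luciferase reporters (7TFP or TCF4/Wnt), seeded in 384-well plates. After 24 h the cells got kinase inhibitor library compounds at a final 10 µM for 24 h, and parallel plates were read for firefly luciferase or CellTiterGlo on a Tecan F500.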

HCT116 [2] = assay: as above; conditions: 10 µM; treatment time 24 h; reporter: TCF4/Wnt
Procedure, shortened: as §1

SW480 [3] = assay: as above; conditions: 10 µM; treatment time 24 h; reporter: 7TFP
Procedure, shortened: as §1

DLD1 [4] = assay: TCF/Wnt firefly luciferase reporter signal relative to plate median (fraction of plate median); higher = higher Wnt reporter signal; conditions: 10 µM, treatment time 24 h
Procedure, shortened: as §1

HCT116 [5] = assay: as above; conditions: 10 µM; treatment time 24 h; reporter: TCF4/Wnt
Procedure, shortened: as §1

SW480 [6] = assay: as above; conditions: 10 µM; treatment time 24 h; reporter: 7TFP
Procedure, shortened: as §1

SMILES	cell viability (DLD1 [1]; reporter: 7TFP)	cell viability (DLD1 [1]; reporter: TCF4/Wnt)	cell viability (HCT116 [2])	cell viability (SW480 [3])	TCF/Wnt firefly luciferase reporter signal (DLD1 [4]; reporter: 7TFP)	TCF/Wnt firefly luciferase reporter signal (DLD1 [4]; reporter: TCF4/Wnt)	TCF/Wnt firefly luciferase reporter signal (HCT116 [5])	TCF/Wnt firefly luciferase reporter signal (SW480 [6])
CCCCOc1c(C(=O)c2c(F)cc(C)cc2F)c[nH]c2nncc1-2	1.075 ± 0.0071	1.02	1.13 ± 0.085	0.862 ± 0.067	0.489 ± 0.005	0.617 ± 0.071	0.879 ± 0.098	0.391 ± 0.12
CNC(=O)c1cc(COc2nnc(Nc3ccc(Cl)cc3)c3ccoc23)ccn1 [Telatinib (BAY 57-9352)]	1.13 ± 0.23	0.987 ± 0.033	1.05 ± 0.079	0.972 ± 0.024	1.32 ± 0.05	1.09 ± 0.13	1.08 ± 0.25	1.08 ± 0.14
O=C1NCCc2[nH]c(-c3ccncc3)cc21	1.03 ± 0.14	1.03 ± 0.054	0.665 ± 0.14	1.24 ± 0.11	0.612 ± 0.054	0.44 ± 0.11	0.222 ± 0.0085	0.829 ± 0.023
CCn1c(-c2nonc2N)nc2c(C#CC(C)(C)O)ncc(OC[C@H]3CCCNC3)c21	0.909 ± 0.074	0.954 ± 0.065	0.805 ± 0.0057	1.04 ± 0.05	1.05 ± 0.55	1.22 ± 0.26	1.65 ± 0.41	1.39 ± 0.23
COc1ccc(S(=O)(=O)N(C(C)=O)c2ccccc2/C=C/c2cc[n+]([O-])cc2)cc1	0.982 ± 0.14	1.17 ± 0.14	0.619 ± 0.28	1.14 ± 0.085	0.725 ± 0.03	1 ± 0.14	0.278 ± 0.0071	0.7 ± 0.083
FC(F)(F)c1ccc(Nc2nc3ccc(Oc4ccnc(-c5ncc(C(F)(F)F)[nH]5)c4)cc3[nH]2)cc1 [Raf265 derivative]	1.1	1.07 ± 0.014	1.2 ± 0.21	0.975 ± 0.12	1.11 ± 0.085	1.16 ± 0.085	0.912 ± 0.28	0.81 ± 0.44
CCOc1cc2ncc(C#N)c(Nc3ccc(OCc4ccccn4)c(Cl)c3)c2cc1NC(=O)/C=C/CN(C)C [Neratinib (HKI-272)]	0.817 ± 0.03	0.877 ± 0.1	0.982 ± 0.083	0.541 ± 0.72	0.521 ± 0.3	0.763 ± 0.05	0.53 ± 0.33	0.508 ± 0.7
OCCn1cc(-c2cnc3nnn(Cc4ccc5ncccc5c4)c3n2)cn1	1.16 ± 0.035	1.01 ± 0.071	1.09 ± 0.028	0.905 ± 0.029	1.1 ± 0.11	1.07 ± 0.13	1.25 ± 0.028	1.05 ± 0.042
Cc1ccc(NC(=O)c2ccc(CN3CCN(C)CC3)cc2)cc1Nc1nccc(-c2cccnc2)n1 [Imatinib (Gleevec)]	1.05 ± 0.099	1.035 ± 0.0071	0.993 ± 0.024	0.986 ± 0.011	1.65 ± 0.057	1.55 ± 0.11	1.42 ± 0.23	1.39 ± 0.22
O=C(O)c1ccc(Nc2ncc3c(n2)-c2ccc(Cl)cc2C(c2c(F)cccc2F)=NC3)cc1	1.06 ± 0.028	0.993 ± 0.067	0.982 ± 0.0042	1.01 ± 0.055	1.1 ± 0.19	1.11 ± 0.042	1.375 ± 0.0071	0.9575 ± 0.00071
CN1CCN(CCOc2cc(OC3CCOCC3)c3c(Nc4c(Cl)ccc5c4OCO5)ncnc3c2)CC1 [Saracatinib (AZD0530)]	0.936 ± 0.048	0.874 ± 0.066	0.968 ± 0.0042	1.03 ± 0.047	0.824 ± 0.12	0.879 ± 0.036	0.799 ± 0.25	0.613 ± 0.32
CCn1cc(-c2ccnc3[nH]c(-c4cccc(CN(C)C)c4)cc23)c(-c2ccc(NC(=O)N(C)C)cc2)n1	0.994 ± 0.11	0.9965 ± 0.0021	0.913 ± 0.05	1.07 ± 0.099	1.01 ± 0.11	1.05 ± 0.081	1.71 ± 0.028	1.02 ± 0.16
Cc1ccc(C(=O)Nc2cccc(C(F)(F)F)c2)cc1Nc1nc(-c2cccnc2)nc2c1cnn2C	1.07 ± 0.035	1.06	0.912 ± 0.2	1.05 ± 0.042	1.36 ± 0.085	0.925 ± 0.2	1.12 ± 0.099	0.952 ± 0.48
C=CC(=O)Nc1cccc(Sc2nc(Nc3ccc(N4CCN(C)CC4)cc3)ncc2Cl)c1	1.1 ± 0.035	1.02 ± 0.15	1.02	1.195 ± 0.0071	1.79 ± 0.25	1.15 ± 0.22	1.64 ± 0.67	1.32 ± 0.58
N#CCNC(=O)c1ccc(-c2ccnc(Nc3ccc(N4CCOCC4)cc3)n2)cc1	1.06 ± 0.014	1.12 ± 0.021	1.25 ± 0.078	1.09 ± 0.035	1.32 ± 0.26	1.16 ± 0.13	1.31 ± 0.25	0.923 ± 0.34
CCCS(=O)(=O)Nc1ccc(F)c(C(=O)c2c[nH]c3ncc(-c4ccc(Cl)cc4)cc23)c1F [Vemurafenib (PLX4032)]	1.19 ± 0.13	0.976 ± 0.023	1.2 ± 0.05	0.878 ± 0.042	1.14 ± 0.028	0.939 ± 0.015	1.155 ± 0.0071	0.866 ± 0.11
O=C1NC(=O)/C(=C\c2ccc3nccnc3c2)S1	1 ± 0.038	1.04 ± 0.063	1.04 ± 0.042	0.854 ± 0.055	1.38 ± 0.05	1.48 ± 0.021	1.96 ± 0.18	1.3 ± 0.33
Cc1cc2c(F)c(Oc3ncnn4cc(OC[C@@H](C)O)c(C)c34)ccc2[nH]1	0.958 ± 0.13	1.01 ± 0.028	1.16 ± 0.014	0.942 ± 0.021	0.846 ± 0.22	1.05 ± 0.13	0.961 ± 0.11	0.978 ± 0.031
C[C@@H]1COC(Nc2ccc3ncnc(Nc4ccc(OCc5nccs5)c(Cl)c4)c3c2)=N1	0.932 ± 0.12	0.973 ± 0.028	1.055 ± 0.0071	0.988 ± 0.031	1.14 ± 0.18	1.51 ± 0.45	1.52 ± 0.042	1.22 ± 0.25
c1ccc2c(-c3cnn4cc(-c5ccc(N6CCNCC6)cc5)cnc34)ccnc2c1	0.666 ± 0.25	0.874 ± 0.093	0.62 ± 0.14	0.8895 ± 0.0064	1.02 ± 0.014	1.08 ± 0.18	0.634 ± 0.3	1.35 ± 0.11
CC[C@@H]1C(=O)N(C)c2cnc(Nc3ccc(C(=O)N[C@H]4CC[C@H](N5CCN(CC6CC6)CC5)CC4)cc3OC)nc2N1C(C)C [BI6727 (Volasertib)]	0.744 ± 0.32	0.894 ± 0.071	0.554 ± 0.18	0.995 ± 0.16	1.68 ± 0.18	1.98 ± 0.49	0.866 ± 0.0085	1.39 ± 0.27
O=C(Nc1ccc(OC(F)(F)F)cc1)c1sccc1NCc1ccnc2ccccc12	1.01 ± 0.023	0.924 ± 0.025	1.21 ± 0.035	0.971 ± 0.13	1.08 ± 0.15	0.97 ± 0.085	0.842 ± 0.62	0.864 ± 0.48
